Measured values published in ChEMBL document CHEMBL4513216, “Probing the Open Global Health Chemical Diversity Library for Multistage-Active Starting Points for Next-Generation Antimalarials” (ACS Infect Dis, 2020).
Screen size: about 68,000 compounds; about 2,700 (4%) showed an effect of 50% or more. Many of the other results were omitted from the sample, so strong results are more common in it than they were.

test system: Plasmodium berghei; assay: Screen against P. berghei liver stage (PbLuc), transformed with Luciferase, at 2uM; type: functional, HepG2; conditions: tested at 2 uM

| SMILES | INHIBITION [%] |
| --- | --- |
| CCN(Cc1ccncc1)C1CCCN(C/C=C/c2ccc(F)cc2)C1 (stereo not drawn) | 27.95 |
| Cc1cnn(C2CCCN(C(=O)Cc3ccc4c(c3)CCO4)C2)c1 (stereo not drawn) | 11.95 |
| Cc1cccc(=O)n1CCC(=O)N1CCC2(CC1)OCCCC2O (stereo not drawn) | 62.96 |
| CCC[C@@H]1CN(c2ncnc3sccc23)C[C@H]1C(=O)O | 51.48 |
| CN1C[C@@H](F)[C@@H](OCc2nc3ccccc3[nH]2)C1 | 40.83 |
| C[C@H](O)CNc1cc(-c2ccccc2)ncn1 | 59.56 |
| CCN(Cc1ccccc1)C(=O)CN1CCCC(Cn2cncn2)C1 (stereo not drawn) | 33.16 |
| Nc1cc2c(nn1)CCN(C(=O)CCCC1CCCCC1)C2 | -33.92 |
| COc1c(CNCCC(=O)NC2CCCC2)c(C(C)C)nn1C | -5.09 |
| COc1ccc(C2=Nn3c(CN)nnc3-c3ccccc3C2)cc1 | 42.64 |
| CC1COCCN1Cc1nc(-c2ccc(Br)s2)no1 (stereo not drawn) | 17.31 |
| Cc1nnsc1CN(C)C(=O)CCn1cnc2ccccc21 | -40.44 |
| Cc1nc[nH]c1CNCc1cccnc1N(C)C1CCCCC1 | -15.91 |
| O=C1O[C@@H]2CN(c3ncccn3)C[C@@H]2N1CCCc1ccc(F)cc1 | 17.48 |
| O=C(N1CCCC1)N1C[C@H]2CCC[C@@]2(COCc2ccccn2)C1 | 5.44 |
| O=C(Nc1nc(-c2ccccc2)ns1)N1CCC(CO)CC1 | 7.72 |
| COCC(O)CN(C)C(=O)NCc1ccc(-c2ccn[nH]2)cc1 (stereo not drawn) | -0.21 |
| O=C(Cc1cccc2ccccc12)N1CCC(Nc2cccnn2)CC1 | -58.05 |
| COc1ccc(CC2CN(C(=O)c3coc(C)n3)CCO2)cc1 (stereo not drawn) | -10.03 |
| O=C(NCc1nnc2n1CCCCC2)N1CCC2(CCCCC2)C1 | 55.36 |
| COc1ccc(CNC(C)c2cnn(C)c2)cc1OC1CCCC1 (stereo not drawn) | 51.76 |
| Cc1ccccc1[C@@H]1CN(CCOCCO)C[C@H]1C(=O)O | 35.46 |

| SMILES | INHIBITION [%] |
| --- | --- |
| CC(C)c1ccc(-n2cc(O)c(C(=O)N3CCC(C(N)=O)CC3)n2)cc1 | -40.06 |
| Cc1ccnc(N2Cc3cnn(Cc4ccc(F)cc4)c3C2)n1 | -38.09 |
| CN1CCN(c2ccccc2NC(=O)NCCc2ccccc2)CC1 | -10 |
| CN(C)c1ccc(CNC(=O)NCCc2cccs2)cn1 | 9.17 |
| Cn1ncc2c1CCCC2NCc1cccc(C(F)(F)F)c1 (stereo not drawn) | 13.24 |
| Cc1nn(C)c(C)c1C1CCCN1Cc1cccc(OCC(N)=O)c1 (stereo not drawn) | 35.94 |
| Cc1cc(Cc2ccccc2C)cc(C2CCCNC2)n1 (stereo not drawn) | 54.02 |
| CCOC(=O)CCNC(=O)N1CCOC(Cc2cccc(OC)c2)C1 (stereo not drawn) | 25.37 |
| Cc1noc([C@H]2C[C@H]3OCC[C@H]3N(Cc3ccc(F)cc3)C2)n1 | 20.41 |
| COc1cc(N2CCC3(CC2)OCC(=O)NC3C)ncn1 (stereo not drawn) | -7.03 |
| CNS(=O)(=O)c1cccc(CNc2ncccn2)c1 | -18.94 |
| OC1(Cn2ccc3ncccc32)CCN(Cc2ccccc2F)CC1 | 22.81 |
| CCC1CN(C(=O)c2csc3nc(-c4ccc(Cl)cc4)cn23)CCN1 (stereo not drawn) | 22.83 |
| CCc1cnc(CN2C(=O)CC3(CCSC3)C2=O)o1 (stereo not drawn) | 15.39 |
| CC(C)Cc1cc(NC(=O)c2ccccc2F)n(C)n1 | -68.24 |
| CCCS(=O)(=O)N1CC(=O)N(Cc2cccc(OC)c2OC)CC(O)C1 (stereo not drawn) | -13.32 |
| Cc1noc(C2CCCN(C(=O)CCNc3ncccn3)C2)n1 (stereo not drawn) | 31.78 |
| CC1CCN(CCCNC(=O)NC(C)c2nncn2C)CC1 (stereo not drawn) | 6.3 |
| CC(=O)N(C)CC(=O)NCC1(c2c(F)cccc2F)CCCC1 | -41.54 |
| Cn1cnc(S(=O)(=O)N2CCO[C@H]3[C@@H](OCC4CC4)CC[C@@H]32)c1 | -6.83 |
| N#Cc1ccc(NCc2cccc(OCC3CCCO3)c2)nc1 (stereo not drawn) | 42.35 |
| c1csc(-c2nc(CN3CCOC(Cn4cncn4)C3)cs2)c1 (stereo not drawn) | 66.97 |

| SMILES | INHIBITION [%] |
| --- | --- |
| O=C(NCc1ccccn1)[C@@H]1CC[C@@H]2[C@@H](CCN2c2ncc(F)cn2)O1 | 21.77 |
| CCc1ccc(S(=O)(=O)N2Cc3c(CN(C)C)nn(C)c3C2)cc1 | 48.09 |
| Cc1ccc(NC2CCN(C(=O)Cc3c(C)noc3C)CC2)nn1 | -25.13 |
| CS(=O)(=O)N1CC2(CCCN(CC3CC3)C2)Cc2ccccc21 (stereo not drawn) | 34.09 |
| O=C(Nc1ccncc1)C1=NN(c2ccccc2)C(=O)CN1 | 17.59 |
| c1ccc(CN2CCC3(CC2)Nc2ccccc2CO3)cc1 | 17.25 |
| CCCS(=O)(=O)N1CCC2(CC1)CN(CC1CCOC1)c1ccccc12 (stereo not drawn) | 27.67 |
| CC(C)c1nn(C)c(N(C)C)c1CNCc1ccnc(N(C)C)c1 | 1.36 |
| CCOC(=O)C1CCCN(c2ccc(-c3nc(C)no3)cn2)C1 (stereo not drawn) | -9.62 |
| CCc1cc(CNC(=O)NCC(c2ccco2)N2CCCC2)[nH]n1 (stereo not drawn) | 42.11 |
| Cc1noc(C2CCN(C(=O)CCc3ccccn3)CC2)n1 | 9.36 |
| Cc1ccc2nnc(C(=O)NCCCn3cccn3)nc2c1 | -41.49 |
| CC(C)N1CCO[C@@H]2CN(C(=O)Cc3cccs3)CC[C@@H]2C1 | -7.26 |
| CC1CCN(CCNCc2cc(-c3ccccc3)cn3nnnc23)CC1 | 26.56 |
| CC(=O)N1CCc2[nH]cnc2C12CCN(C(=O)Cc1ccccn1)CC2 | 39.58 |
| CC(c1ccc(S(C)(=O)=O)cc1)N(C)C(=O)c1ccccc1I (stereo not drawn) | 6.85 |
| O=C(c1ccccc1F)N1CCOC(c2nc(-c3ncccn3)no2)C1 (stereo not drawn) | -14.56 |
| CN1CC(C(=O)NCCc2ccc(F)c(Br)c2)CC1=O (stereo not drawn) | -5.13 |
| COc1cccc(OCCNCc2c(C)nn(C)c2N(C)C)c1 | -14.3 |
| Cn1ccnc1-c1nc(N2CCCCC2)ncc1-c1ccccc1F | -29.24 |
| COCCCN1C(=O)CC(N2CCN(c3ccc(F)cc3)CC2)C1=O (stereo not drawn) | 1.37 |
| CC(C)CC(NC(=O)Nc1ccc(F)c(Cl)c1)C(=O)O (stereo not drawn) | 56.54 |

| SMILES | INHIBITION [%] |
| --- | --- |
| COc1ccc(OC)c2c(C)cc(N(C)Cc3cc(C)on3)nc12 | 38.87 |
| O=C1NCC(C(=O)Nc2ncc(Cc3cccc(F)c3)s2)N1 (stereo not drawn) | 3.06 |
| Cc1cccc2c1ccn2CCC(=O)Nc1c2c(nn1C)CSC2 | 13.65 |
| CS(=O)(=O)CCN(Cc1cccc(O)c1)C1CCC(O)CC1 (stereo not drawn) | 50.4 |
| CCCn1ncc(C2CC(=O)NCc3nc4cc(C)ccn4c32)c1C (stereo not drawn) | 48.21 |
| Cc1cccnc1CN1CC[C@@](C)(O)[C@H](Oc2ccccc2)C1 | 37.4 |
| CC(C)c1ccc(CN2C(=O)C3(CCNCC3)Nc3ccccc32)cc1 | 6.72 |
| CC(C)(C)OCC1CN(Cc2cccs2)S(=O)(=O)c2cnccc2O1 (stereo not drawn) | 35.6 |
| CCC(=O)N1CCN(Cc2cnc(C)nc2)[C@H]2CS(=O)(=O)C[C@H]21 | -36.29 |
| Cc1nc(CNC(C)c2cccc(N3CCCC3=O)c2)cs1 (stereo not drawn) | 65.57 |
| O=C1CC[C@@H](C(=O)N2CCC(Cn3cc(C4CCCCC4)nn3)CC2)N1 | 17.61 |
| CC(C)COCC1CN(Cc2cnn(C)c2)Cc2ncn(C)c21 (stereo not drawn) | 79.02 |
| Cn1c(SCC2OCCc3ccccc32)n[nH]c1=O (stereo not drawn) | 54.53 |
| CCNC(=O)N(C)C(c1cccc(F)c1)c1ccccn1 (stereo not drawn) | 51.21 |
| O=C(N[C@@H]1CN(CC2CC2)[C@@H]2CCCO[C@@H]21)c1cscn1 | 17.24 |
| O=C(NC1CC1)c1cc(NC(=O)N2CCOCC2)ccc1Cl | 64.9 |
| CC(=O)NCCc1ccc(S(=O)(=O)N(C)C(C)C(C)(C)C)s1 (stereo not drawn) | 32.1 |
| COc1ccnc(C(=O)N2CCCC(c3noc(C)n3)C2)c1 (stereo not drawn) | 11.71 |
| Fc1cc(Cl)cnc1N1CCCC(c2nccn2Cc2ccncc2)C1 (stereo not drawn) | 17.69 |
| CN(CC(=O)NCC(F)(F)F)C(=O)c1ccc(C(=O)OC(C)(C)C)cc1 | -16.4 |
| CN1CCN(C(=O)c2cnn(-c3ccccc3Cl)c2)CC1 | -1.02 |
| COc1ccc(C[C@H]2CN(C(=O)c3ncccn3)CC[C@@H]2OC)cc1 | 33.74 |

| SMILES | INHIBITION [%] |
| --- | --- |
| Cc1cncc(C(=O)N2C[C@@H](C(=O)O)[C@H](C(C)C)C2)c1 | 44.23 |
| Cc1cccc(COc2ccc(C(C)N)cc2)c1 (stereo not drawn) | 54.49 |
| COc1ncc(NCc2ccc(C#N)cc2)cc1C(N)=O | 63.31 |
| O=C(O)Cn1ccc(=O)c2cc(F)ccc21 | 3.88 |
| Cc1n[nH]c(C2CN(C(=O)CCc3cscn3)CCO2)n1 (stereo not drawn) | -4.43 |
| CN(C)C(=O)CO[C@H]1CN(Cc2ccccc2)[C@@H]2CCCO[C@H]12 | 45.56 |
| CS(=O)(=O)NCCN1CCSCC1c1ccc(Cl)cc1 (stereo not drawn) | 36.28 |
| COCC(=O)N1CCC(Oc2cccc(C)c2)CC1 | 58.53 |
| O=C(NCC(O)(c1cccs1)C1CC1)NC1CCCCC1 (stereo not drawn) | -11.54 |
| COc1ccc(Cl)cc1-n1cnc(CCNC(C)=O)c1 | 26.74 |
| CC(CC(=O)Nc1ncn(CC(=O)N2CCCCCC2)n1)C1CC1 (stereo not drawn) | 34.73 |
| c1csc(-c2noc(CCCNC3CCc4ncnn4C3)n2)c1 (stereo not drawn) | -15.69 |
| O=C(CCCc1nc(C2CC2)no1)N1CCCC(c2ccn[nH]2)C1 (stereo not drawn) | 41.84 |
| CCN1CC(COc2ccccc2)Oc2ncccc2S1(=O)=O (stereo not drawn) | 55.73 |
| Cc1ccccc1CN1CCN(Cc2nccn2C)CC1 | 20.28 |
| Cc1cc(CN2C[C@@H]3COC[C@]3(COCC(=O)N(C)C)C2)no1 | 64.37 |
| CCc1nc(C)c(-c2nccn2CC2CC(=O)N(CC)C2)[nH]1 (stereo not drawn) | -5.65 |
| COc1ccc(C(=O)N(Cc2cnn(C)c2)C(C)C)cc1OC(F)F | 60.09 |
| COCCCN1CC2(CCN(Cc3cc(C(C)C)no3)CC2)CC1=O | -9.78 |
| Cc1cccc(NC2CCN(C(=O)Nc3ccccn3)CC2)n1 | -7.13 |
